Data as given in PubChem BioAssay (NCI).
This is part of a sample that, as a whole, favours compounds with a hit. Of some 83,000 tested, about 20% had one in any assay.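 Cells were grown in 96-well plates and exposed to the test compound at a single concentration for 48 hours; results are reported as percent growth, with values below 10 considered active.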 Activity calls are given as the source filed them.

Tests used:
Experiment in all cases: NCI-60 one-dose screen, 48 h (100 = growth as untreated, 0 = no growth, -100 = all killed)
Settings in all cases: 10 µM
[1] = test system: SK-MEL-2 melanoma
[2] = test system: EKVX NSCLC
[3] = test system: SN12C renal
[4] = test system: UO-31 renal
[5] = test system: TK-10 renal
[6] = test system: ACHN renal
[7] = test system: CAKI-1 renal
[8] = test system: A498 renal
[9] = test system: CCRF-CEM leukemia
[10] = test system: MOLT-4 leukemia
[11] = test system: SR leukemia
[12] = test system: RPMI-8226 leukemia
[13] = test system: OVCAR-8 ovarian
[14] = test system: OVCAR-5 ovarian
[15] = test system: OVCAR-4 ovarian
[16] = test system: SK-OV-3 ovarian
[17] = test system: IGROV1 ovarian
[18] = test system: OVCAR-3 ovarian
[19] = test system: HS 578T breast
[20] = test system: NCI/ADR-RES ovarian

Measured: growth

Nc1nc(-c2ccccc2)cs1
inactive: [1] 61.6% | [2] 32% | [3] 68.2% | [4] 29% | [5] 83.5% | [6] 59.5% | [7] 69.9% | [8] 94.7% | [9] 43.3% | [10] 35.1% | [11] 30% | [12] 34.6% | [13] 37.7% | [14] 83.5% | [15] 59.4% | [16] 82.5% | [17] 63.7% | [18] 44.6% | [19] 55.8% | [20] 28.5%

CC(=O)Nc1ccc(-c2cn(-c3cccc(C(=O)Nc4cccc(OC(F)(F)F)c4)c3)nn2)cn1
inactive: [1] 95.4% | [2] 105% | [3] 114% | [4] 131% | [5] 111% | [6] 101% | [7] 94.5% | [8] 178% | [9] 98.1% | [10] 109% | [11] 97.8% | [12] 96% | [13] 57.1% | [14] 108% | [15] 102% | [16] 93.9% | [17] 108% | [18] 110% | [19] 53.7% | [20] 97.7%

COc1cc2c3c(n(CCCn4ccnc4)c(=O)c2cc1OC)-c1nc2c(cc1C3=O)OCO2
inactive: [1] 123% | [2] 91.6% | [3] 19.7% | [4] 26.5% | [5] 110% | [7] 10.2% | [8] 118% | [9] 18.5% | [10] 20.9% | [11] 13.8% | [12] 44.3% | [13] 43.6% | [14] 57.2% | [15] 80.9% | [16] 18.3% | [17] 56% | [18] 48.5% | [19] 119% | [20] 84.2%
active: [6] 3.67%

Cc1ccc(/C=C/C(=O)c2ccc(NC(=O)CSc3nnc(-c4c[nH]c5ccccc45)n3-c3ccccc3)cc2)c(C)c1
inactive: [1] 87.7% | [2] 63.7% | [3] 27.1% | [4] 65.9% | [5] 73.4% | [6] 59.5% | [7] 66.9% | [8] 106% | [9] 83.1% | [10] 43.6% | [11] 41.6% | [12] 22.8% | [14] 77.3% | [15] 13.1% | [16] 106% | [17] 66.8% | [18] 32% | [19] 67.8% | [20] 64.2%
active: [13] 1.17%

CC(=O)c1cc(C(=O)c2ccc3c(c2)NC(=O)CO3)n2ccc3ccccc3c12
inactive: [1] 107% | [2] 75% | [3] 86.1% | [4] 59% | [5] 78.2% | [6] 50% | [7] 55.4% | [8] 97.3% | [9] 82.9% | [10] 66.8% | [11] 63.2% | [12] 62.7% | [13] 50.3% | [14] 85.7% | [15] 47.9% | [16] 108% | [17] 96.2% | [18] 118% | [19] 63.1% | [20] 69%

CCOC(=O)C1=C(N)N(c2ccccc2)C2=C(C(=O)CC(C)(C)C2)C1c1ccccc1OC (stereo not given)
inactive: [1] 109% | [2] 91.9% | [3] 92.6% | [4] 74.4% | [5] 106% | [6] 103% | [7] 97.2% | [8] 98.7% | [9] 100% | [10] 105% | [11] 95% | [12] 100% | [13] 108% | [14] 103% | [15] 102% | [16] 98.2% | [17] 96.9% | [18] 112% | [19] 106% | [20] 96.6%

COc1ccc(C(=O)/C=C/c2ccc(Cl)c(C(F)(F)F)c2)cc1S(N)(=O)=O
active: [1] -83.1% | [2] -98.2% | [3] -100% | [4] -99.6% | [5] -96.3% | [6] -100% | [7] -100% | [8] -30.3% | [9] 4.6% | [10] 8.09% | [11] 8.87% | [12] 2.54% | [13] -73.4% | [14] -100% | [15] -99.7% | [16] 9.96% | [17] -91.5% | [18] -66.5% | [19] -41.3% | [20] -44%

COc1ccc(NC(=O)Nc2ccc(OCC(=O)N=Nc3c(O)[nH]c4ccc([N+](=O)[O-])cc34)cc2)cc1
inactive: [1] 89.4% | [2] 83.7% | [3] 72.5% | [4] 94.3% | [5] 113% | [6] 102% | [7] 92.5% | [8] 101% | [9] 93.7% | [10] 100% | [11] 92.4% | [12] 110% | [13] 37.1% | [14] 124% | [15] 59.8% | [16] 93.9% | [17] 92.6% | [18] 24.6% | [19] 39% | [20] 91.1%

OCc1[nH]nc2cc(Nc3ncc4ccc(Br)c(OC5CCC(O)CC5)c4n3)ccc12 (stereo not given)
active: [1] -75.8% | [2] -27.8% | [3] 1.92% | [4] -27.2% | [5] -89.6% | [6] 0.365% | [7] -17.2% | [8] -26.7% | [9] 0.234% | [10] 1.17% | [11] 3.06% | [12] 3.2% | [13] 8.63% | [14] -17.9% | [15] 4.77% | [17] -12.4% | [18] 2.95% | [19] -28.5% | [20] -3.04%
inactive: [16] 13.7%

CCCn1c(=O)c2[nH]c(-c3ccc(OCc4nc5ccc(C(F)(F)F)cc5[nH]4)cc3)nc2n(CCC)c1=O
active: [13] -7.74%
inactive: [1] 66.8% | [2] 53.2% | [3] 53.5% | [4] 52.1% | [5] 96.2% | [6] 64.7% | [7] 43.6% | [8] 51.1% | [9] 35.3% | [10] 11.5% | [11] 24.6% | [12] 28.1% | [14] 82.3% | [15] 60% | [16] 90.7% | [17] 62.7% | [18] 52.5% | [19] 33.4% | [20] 55.8%

N#Cc1c(-c2ccc(Cl)cc2)cc(-c2ccccc2)nc1OCc1ccccc1
inactive: [1] 76% | [2] 52.6% | [3] 87.8% | [4] 65.6% | [5] 97.8% | [6] 75% | [7] 73.8% | [8] 118% | [9] 79.9% | [10] 47.8% | [11] 42.2% | [12] 60.3% | [13] 93% | [14] 92.9% | [15] 76.9% | [16] 83.1% | [17] 87% | [18] 97.9% | [19] 85.2% | [20] 76%

CN(C)c1nc(NCCNS(=O)(=O)c2ccc(C(=O)/C=C/c3ccccc3)cc2)nc(Nc2ccc(F)cc2)n1
active: [3] -89% | [10] 8.21% | [11] -4.76% | [17] 8.78% | [18] -42.2%
inactive: [1] 81% | [2] 29.1% | [4] 18.2% | [5] 92.5% | [6] 12.7% | [7] 38.1% | [8] 61.1% | [9] 14.8% | [12] 18.2% | [13] 41.9% | [14] 38.2% | [15] 25.2% | [16] 97.8% | [19] 72.9% | [20] 15.7%

CC1=C(c2cc(-c3ccc(Cl)cc3)c(C#N)c(N)n2)C(c2ccccc2)NC(=S)N1 (stereo not given)
inactive: [1] 98.6% | [2] 98.6% | [3] 62.2% | [4] 63.5% | [5] 114% | [6] 19.6% | [7] 72.3% | [8] 137% | [14] 93.5% | [15] 81.3% | [16] 126% | [17] 65.7% | [18] 17.1% | [19] 75.3% | [20] 37.9%
active: [9] 7.65% | [10] 6.11% | [11] 2.54% | [12] 9.51% | [13] 5.74%

Clc1ccc2c(N/N=C/c3c[nH]c4ccc(Br)cc34)ccnc2c1
active: [1] -93% | [2] -93% | [3] -56.3% | [4] -95.8% | [5] -67.2% | [6] -90.8% | [7] -94% | [8] -77% | [9] -7.03% | [10] -48.7% | [11] -45.6% | [12] -42.1% | [13] -64.6% | [14] -66.5% | [15] -78.6% | [16] -84.7% | [17] -41.2% | [18] -82.8% | [19] -58.5% | [20] -77.5%

O=C(CSc1nnc(-c2ccc3nc(-c4ccc(Cl)cc4)[nH]c3c2)o1)Nc1ccc(Cl)cc1
inactive: [5] 50.7% | [8] 26% | [16] 21.6% | [20] 11.8%
active: [1] -25.2% | [2] 5.97% | [3] -93.7% | [4] -45.4% | [6] -89.7% | [7] -35.6% | [9] -1.24% | [10] -4.88% | [11] 3.21% | [12] 0.0065% | [13] -17.6% | [14] -10.2% | [15] -46.7% | [17] -18.8% | [18] -15.4% | [19] -32.5%

COc1cc(-c2nc3cc(Cl)c(Cl)cc3[nH]2)ccc1OCc1nnc(-c2ccc(Br)cc2)o1
active: [1] 0.585% | [3] -39.2% | [4] -91.1% | [5] -43.4% | [6] -100% | [7] -76.6% | [8] -86.5% | [9] 7.7% | [10] -7.63% | [11] -34.4% | [12] -23.2% | [15] -92.2% | [16] -11.1% | [18] -47.6% | [19] -22.5%
inactive: [2] 14.3% | [13] 15.7% | [14] 39.6% | [17] 42% | [20] 22%
